Only a selection was taken, and hits are over-represented in it overall.
Marburg entry inh: qHTS for inhibitors of binding or entry into cells for Marburg Virus. Marburg virus pseudotyped entry inhibition, cell reporter. Potency, µM (titrated, usually from 37.8 µM), for the others: at the top dose activity change, negative = inhibition, most hits filed as inhibitors. 300,000 compounds, 1.8% hits; calls by dose curve; tested in HEK293 cells; note: potency is the fitted concentration of half-maximal effect; % is set by controls: 0 for no effect and ±100 for the full control effect
AMA1 RON2 block: qHTS for Inhibitors of AMA1-RON; Towards Development of Antimalarial Drug Lead: Primary Screen; AID 720542, 2013; Potency, µM (series often up to 58.2 µM), inactives show at the top dose activity change, negative = inhibition, usual class: inhibitors; 360,000 compounds, 0.2% hits; AlphaScreen AMA1-biotinylated RON2 peptide binding; active = well fitted inhibition curve with a large enough effect; inconclusive = small, poorly fitted or top-dose-only effect; inactive = no such curve, though single readings can be large or run the other way;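 note: potency is the fitted concentration of half-maximal effect; 0% = vehicle wells and -100% = peptide control; nearly all actives have a fitted effect of over 45% in size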
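AMA1 (3D7) with his tag at 25 nM final met compounds first, then biotinylated RON2 peptide at 25 nM; detection used donor plus acceptor beads, 10 µg/mL apiece, read by AlphaScreen after 30 min at room temperature.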
LASV entry inh: qHTS for Inhibitors of binding or entry into cells for Lassa Virus. Lassa virus pseudotype entry inhibition, cell reporter. Potency, µM (doses to about 37.9 µM), inactives show at the highest dose activity change, negative = inhibition, usual class: inhibitors. 300,000 compounds, 1.2% hits; calls by dose curve; tested in HEK293 cells; note: potency is the fitted concentration of half-maximal effect; % is set by controls: 0 for no effect and ±100 for the full control effect; nearly all actives have a fitted effect of over 50% in size
CHX counter: Cycloheximide Counterscreen for Small Molecule Inhibitors of Shiga Toxin. cell reporter, cycloheximide protein synthesis inhibition counterscreen. AID 2314, 2010. 300,000 compounds, 12% hits. max response, %; in the data active = max response mostly above about 13%, no sharp cut-off; inactive = mostly below about 14%; note: read at 38.3 µM for the half of the compounds with a filed dose; 0% is about no effect
Shiga inhibitor: A qHTS for Small Molecule Inhibitors of Shiga Toxin; inhibition, % at 38.7 µM; Vero cells, Shiga toxin protein synthesis inhibition reporter; 290,000 compounds, 9.2% hits; AID 2315, 2010; in the data active = inhibition mostly above about 28%, no sharp cut-off; inactive = mostly below about 43%; note: 0% is about no effect
Numbers without * were called inactive; [ ] = remark or other dose.

For CC(CN)(NS(=O)(=O)c1ccccc1)c1ccccc1 (stereo not drawn) the results were Marburg entry inh 2.1%, AMA1 RON2 block 5.1%, LASV entry inh 0.3%, CHX counter -4.0 and Shiga inhibitor -10.5.
`CNC(=O)/C(C#N)=C/c1ccc(OCCOc2ccccc2)cc1` gave AMA1 RON2 block 0.0%, CHX counter 10.5* and Shiga inhibitor 14.9.
Fc1ccc(-c2ncn(C3CCNCC3)c2-c2ccnc(Oc3ccccc3)n2)cc1 was read as LASV entry inh 6.28µM*.
Screening CCOC(=O)c1cc(-c2ccccc2)sc1NC(=O)c1ccc(OC)c(OC)c1 returned Marburg entry inh 2.1%, AMA1 RON2 block -9.7%, LASV entry inh -17.6%, CHX counter -2.2 and Shiga inhibitor -11.8.
`CN(C)c1ccc(-c2nn3c(-c4ccc(Cl)cc4)nnc3s2)cc1` gave Marburg entry inh 20.5%, AMA1 RON2 block -7.7%, LASV entry inh -3.8%, CHX counter 3.5 and Shiga inhibitor 13.7.
c1ccc2c(c1)oc1c(Nc3ccc4c(c3)OCCO4)ncnc12 was read as Marburg entry inh inconclusive, AMA1 RON2 block -27.0%, LASV entry inh inconclusive, CHX counter 53.8* and Shiga inhibitor 68.9*.
For COc1cccc(OCc2cc(C(=O)N(C)CCC3CCCCO3)no2)c1 (stereo not drawn) the results were Marburg entry inh 12.1%, AMA1 RON2 block -3.1%, LASV entry inh -26.0%, CHX counter 75.4* and Shiga inhibitor 152.0*.
For O=C(CCCN1C(=O)c2cccc3cccc(c23)C1=O)Nc1ccon1 the results were Marburg entry inh -4.5%[46.1 µM], AMA1 RON2 block -1.5%, LASV entry inh 5.7%, CHX counter -4.2 and Shiga inhibitor -2.8.
`CCCNC(=S)Nc1ccc(Cl)cc1C` gave Marburg entry inh 0.7%, AMA1 RON2 block 10.4%, LASV entry inh 0.4%, CHX counter -1.2 and Shiga inhibitor 8.7.
For c1ccc(-c2nnc(C3CC(c4cccnc4)=NO3)o2)cc1 (stereo not drawn) the results were AMA1 RON2 block -2.4%, CHX counter 14.9* and Shiga inhibitor 20.1.
Cc1ccc(C(=O)N2CC(C)SC2=Nc2cccc(S(=O)(=O)N(C)C)c2)cc1 (stereo not drawn) was read as Marburg entry inh -12.2%, AMA1 RON2 block -3.9%, LASV entry inh 3.16µM*, CHX counter -5.7 and Shiga inhibitor -11.3.
`O=C(O)c1cc(NN=C2CCN(Cc3ccccc3)CC2)ccc1Cl` gave AMA1 RON2 block -4.4%, CHX counter 0.8 and Shiga inhibitor 11.6.
Screening COc1ccccc1C(=O)Nc1ccc(NC(=O)C2CCCCC2)nc1 returned Marburg entry inh -1.7%[46.1 µM], AMA1 RON2 block 8.2%, LASV entry inh 5.6%, CHX counter 9.1 and Shiga inhibitor 21.6.
Screening COc1ccc(OC)c(NC(=O)Nc2nc(C(N)c3ccccc3Cl)cs2)c1 (stereo not drawn) returned AMA1 RON2 block -5.1%.
Screening O=S(=O)(Nc1ccc(-c2ccc(N3CCCC3)nn2)cc1)c1cccc(C(F)(F)F)c1 returned LASV entry inh 4.3%[46.1 µM].
`Cc1ccc(CNc2ncnc3c2cnn3-c2ccccc2)cc1` gave Marburg entry inh -13.4%, AMA1 RON2 block -7.3%, LASV entry inh 3.7%, CHX counter 1.2 and Shiga inhibitor -4.9.
Screening COCC(C)n1c(SCC(=O)NC(=O)Cc2ccccc2)nc2ccccc2c1=O (stereo not drawn) returned AMA1 RON2 block -0.3%.
CC(C)(C)NCC(=Cc1ccccc1)C(=O)c1ccccc1 was read as Marburg entry inh 7.94µM*, AMA1 RON2 block -4.4% and LASV entry inh 7.08µM*.
CCN(CC)c1ccc(/C=N/NC(=O)c2cc3ccccc3[nH]2)cc1 was read as AMA1 RON2 block 4.8%, CHX counter 20.0* and Shiga inhibitor 28.5.
O=C(O)c1cccc(Nc2ncnc3c2cnn3-c2ccccc2)c1 was read as Marburg entry inh -17.9%, AMA1 RON2 block 6.6%, LASV entry inh inconclusive, CHX counter 35.1* and Shiga inhibitor 105.8*.
CN(C)c1ccc(N2C(=NC(=O)CCc3ccccc3)SC3CS(=O)(=O)CC32)cc1 (stereo not drawn) was read as AMA1 RON2 block 15.8%, CHX counter 18.7* and Shiga inhibitor 24.3.
For O=C(NC(=S)Nc1ccc(N2CCCCC2)c(Cl)c1)c1ccc2c(c1)OCCO2 the results were Marburg entry inh 1.41µM*, AMA1 RON2 block 49.1%, LASV entry inh inconclusive, CHX counter -4.4 and Shiga inhibitor -1.9.
`Nc1nc(SCc2ccc(F)cc2)n[nH]1` gave AMA1 RON2 block -2.1% and CHX counter 9.3.
For Cc1nc2nncn2c(NCc2ccc(Cl)cc2)c1C the results were Marburg entry inh inconclusive and LASV entry inh -3.3%[46.1 µM].
Cc1ccc(OCC(=O)N/N=C\c2ccc(-c3cccc(C(=O)O)c3)o2)c(C)c1 was read as Marburg entry inh 1.4%, AMA1 RON2 block 45.2%, LASV entry inh 1.4%, CHX counter 74.1* and Shiga inhibitor 177.3*.
Cc1nn(-c2ccccc2)c(C)c1C(=O)OCc1ccc(C#N)cc1 was read as AMA1 RON2 block 9.6%, CHX counter 36.4* and Shiga inhibitor 24.8.
CCN(c1ccccc1)S(=O)(=O)c1ccc(C(=O)N2CCN(c3ccccc3)CC2)cc1 was read as Marburg entry inh inconclusive, AMA1 RON2 block -21.7% and LASV entry inh 7.94µM*.
COc1ccccc1N1CCN(C(=O)c2cc(S(=O)(=O)N3CCOCC3)ccc2C)CC1 was read as Marburg entry inh -27.8%, AMA1 RON2 block 6.2% and LASV entry inh -11.0%.
O=C(O)c1cc2[nH]c3c(c2cc1Cl)CCCC3 was read as Marburg entry inh 11.6%[46.1 µM], AMA1 RON2 block -2.4%, LASV entry inh 6.1%[46.1 µM] and CHX counter -2.2.
`O=C1CCCC2=C1C1O[C@](c3ccsc3)(Cc3c1ccc1ccccc31)O2` gave CHX counter 14.7* and Shiga inhibitor inactive.
`CC(=O)Nc1ccc(-c2csc(NC(=O)CCNC(=O)c3ccco3)n2)cc1` gave Marburg entry inh -19.3%[46.1 µM], AMA1 RON2 block 5.0% and LASV entry inh -1.4%[46.1 µM].
Screening CCOc1ccc(NC(=O)c2cc(C3CC3)nc3c2cnn3C(C)C)cc1OC returned AMA1 RON2 block -5.4%.
`O=C1c2ccccc2C(=O)C1(CO)c1ccccc1` gave Marburg entry inh 5.9%[46.1 µM], AMA1 RON2 block 4.4%, LASV entry inh 22.8%, CHX counter 33.7* and Shiga inhibitor 105.5*.
Screening O=[N+]([O-])c1cccc(CSc2nnc3ccccn23)c1 returned Marburg entry inh 21.7%[46.1 µM], AMA1 RON2 block -0.4%, LASV entry inh 22.3%, CHX counter -1.6 and Shiga inhibitor 43.9.
For O=C(NCCCN1CCCC1=O)c1ccc2c(c1)OCO2 the results were Marburg entry inh 10.2%, AMA1 RON2 block -14.0%, LASV entry inh 11.4%, CHX counter 15.0* and Shiga inhibitor 59.0*.

Screening data from PubChem BioAssay.
